This is a sample that favours compounds with a hit; in the whole collection about 0.5% have one here.
E coli growth-1 = bacterial growth inhibition, counter-screen for AddAB inhibitors. E. coli V3065 growth, OD600 absorbance, 18 h. 0.27% of 330,000 active. inhibition, % at 11.9 µM;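 active = inhibition above the campaign's mean inhibition across all tested compounds plus 3 SD, cut at about 9.9% in these data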;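 note: uninfected addAB+ strain grown without phage in ampicillin broth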
AddAB inh = less growth of phage-infected E. coli with AddAB; E. coli expressing H. pylori AddAB, absorbance growth; inhibition, % at 11.9 µM; 0.29% of 330,000 active; AID 435030; in the data active = inhibition above about 12%
phage Ecoli inh = E. coli growth loss with phage present; inhibition, % at 11.9 µM; AID 651602; 0.26% of 360,000 active; growth absorbance; in the data active = inhibition above about 11%
E coli growth-2 = E. coli growth inhibition. Escherichia coli growth, OD600, 23 h; hits give low values. OD600 absorbance (concentration not given with the values). 0.21% of 330,000 active;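 active = OD600 absorbance below the run mean of sample wells minus 3.6 SD, in any replicate, cut at about 0.56 in these data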
Tat export inh = inhibitors of E. coli Tat protein transport. E. coli MC4100 TorA-mCherry Tat export, fluorescence. inhibition, % at 10 µM. 0.036% of 340,000 active. AID 488895;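 active = mean replicate inhibition at least 50% and at least half of replicates individually reaching 50%; inconclusive = only one of the two criteria met; inactive = neither criterion met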;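 note: exported cargo escapes ClpAP degradation while cytoplasmic cargo is degraded and loses fluorescence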
RecBCD conf = confirmation: growth loss of phage-infected RecBCD+ E. coli (RecBCD inhibitor screen) | shares compounds with phage Ecoli inh | 45% of 890 active | AID 651982 | E. coli V66 + T4 2- phage, growth OD | inhibition, % at 11.9 µM;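 active = mean inhibition over triplicates exceeding the hit threshold derived in the original primary screen, cut at about 11% in these data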
Ecoli viability = bacterial viability inhibition counter-screen for RecBCD; shares compounds with phage Ecoli inh; E. coli viability, absorbance (OD) growth; inhibition, % at 11.9 µM; 29% of 890 active; in the data active = inhibition above about 20%;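 note: E. coli strain V66 grown with compound alone and no phage infection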
AddAB phage OD = growth loss of phage-infected AddAB E. coli, RecBCD counter-screen; shares compounds with phage Ecoli inh; E. coli expressing H. pylori AddAB + T4 phage, OD growth; gene 2 mutant T4, recBCD-deleted host; inhibition, % at 11.9 µM; 45% of 890 active; AID 651984;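 active = mean inhibition above the solvent-only control wells' mean plus 3 SD, cut at about 22% in these data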;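 note: higher means less bacterial growth from phage killing when AddAB is blocked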
Each line names hits and unclear results; the compound was inactive in the other large screens (follow-up assays come after a bar, where shown); ! = not active in a repeat.

O=[N+]([O-])c1ccc(C=NN2CCNC2=S)o1	phage Ecoli inh 101 (no result: E coli growth-1, AddAB inh, E coli growth-2, Tat export inh) | RecBCD conf 101 | Ecoli viability 102 | AddAB phage OD 101
CC(C)C[C@@H]1CN=C(N)N1C[C@@H]1CCCN1C[C@H](C)N1C[C@@H](Cc2ccccc2)N(CCc2ccc(Cl)c(Cl)c2)C1=N	none (no result: phage Ecoli inh, E coli growth-2)
COc1ccc(Cc2noc(CN(C)CC3(N4CCOCC4)CCCCC3)n2)cc1OC	phage Ecoli inh 94 | RecBCD conf inactive | Ecoli viability inactive | AddAB phage OD inactive
CCCCCCn1ccc(=N)cc1	none
Cc1cc2ccccn2c1C(=O)c1cccc([N+](=O)[O-])c1	none
Cc1ccc(C(O)(C(=O)NNc2ccc3ccccc3n2)c2ccc(C)cc2)cc1	E coli growth-1 11!, phage Ecoli inh 13! | RecBCD conf inactive | Ecoli viability inactive | AddAB phage OD inactive
C/C(=N/NC(=O)c1cc2ccccc2cc1O)C1C(=O)c2ccccc2C1=O	phage Ecoli inh 11 (no result: E coli growth-2) | RecBCD conf inactive | Ecoli viability inactive | AddAB phage OD inactive
COc1ccc(NC(=O)C(C#N)=Cc2ccc(OCc3ccccc3F)cc2)cc1	none (no result: E coli growth-1, AddAB inh, phage Ecoli inh, Tat export inh)
NC(=S)NN=Cc1nccc2ccccc12	phage Ecoli inh 21, E coli growth-2 0.46 (no result: E coli growth-1, AddAB inh) | RecBCD conf 29 | Ecoli viability 39 | AddAB phage OD 32
O=C(NNc1cc(Cl)ccc1Cl)c1cccs1	phage Ecoli inh 54 | RecBCD conf inactive | Ecoli viability inactive | AddAB phage OD inactive
CCn1cc(C(=O)O)c(=O)c2cc(F)c(N3CCN(S(=O)(=O)c4ccc(Br)cc4)CC3)cc21	none (no result: phage Ecoli inh, E coli growth-2, Tat export inh)
COc1ccc(OC)c(C(O)=CC(=O)C(=O)Nc2cc(C)cc(C)c2)c1	none (no result: E coli growth-1, AddAB inh, phage Ecoli inh, Tat export inh)
Nc1nc2ccc(Cl)cc2o1	phage Ecoli inh 13 (no result: E coli growth-1, AddAB inh) | RecBCD conf 14 | Ecoli viability inactive | AddAB phage OD 37
Cc1cc(C(=O)N(C2CCCCC2)C2CCCCC2)no1	phage Ecoli inh 12 | RecBCD conf inactive | Ecoli viability inactive | AddAB phage OD inactive
O=C(NCc1ccccc1)c1sc(=S)n2c1[nH]c(=O)c1ccccc12	phage Ecoli inh 14.6 | RecBCD conf inactive | Ecoli viability inactive | AddAB phage OD inactive
C=CCn1cc(C(=O)N2CCN(C)CC2)c(=O)c2cc(S(=O)(=O)N3CCCC3)ccc21	phage Ecoli inh 22 | RecBCD conf inactive | Ecoli viability inactive | AddAB phage OD inactive
CCC(=O)NC(c1cc(Cl)c2cccnc2c1O)C1CC1 (stereo unspecified)	E coli growth-1 10.9, phage Ecoli inh 14.2 | RecBCD conf inactive | Ecoli viability inactive | AddAB phage OD inactive
Cc1c(Cl)sn(-c2ccc(Cl)cc2)c1=O	phage Ecoli inh 98, E coli growth-2 0.062, Tat export inh inconclusive (no result: E coli growth-1, AddAB inh) | RecBCD conf 99 | Ecoli viability 100 | AddAB phage OD 100
FC(F)(F)c1cccc(Sc2nc(-c3ccccc3)nnc2C(F)(F)F)c1	none
O=C(NCc1ccccc1)C1=CC(C2CCCCC2)CC(OCc2ccc(CO)cc2)O1 (stereo unspecified)	none (no result: E coli growth-1, AddAB inh, phage Ecoli inh, Tat export inh)
CC(=O)SC1CC(=O)N(c2c(C)cccc2C)C1=O (stereo unspecified)	phage Ecoli inh 12 | RecBCD conf inactive | Ecoli viability inactive | AddAB phage OD inactive
Cc1ccc(Nc2cc(C)nn2-c2nc(C)cc(C)n2)cc1	none
CCc1ccc(NC(=S)Nc2ccc(S(=O)(=O)Nc3ncccn3)cc2)cc1	phage Ecoli inh 12 | RecBCD conf inactive | Ecoli viability inactive | AddAB phage OD inactive

Assay outcomes (PubChem BioAssay)
